# hNpr1 antagonist = human Npr1 receptor antagonism; AID 1347048; HEK293 hNpr1 GloSensor cGMP, ANP-stimulated luminescence; 76,000 tested, 1.6% active; P16066; Potency, µM (titrated, usually from 46.3 µM), for the others: top-dose activity change, negative = inhibition, hits mostly inhibitors; calls by dose curve; note: nearly all actives have a fitted effect of over 60% in size
# Target sequence (P16066 whole entry, looked up): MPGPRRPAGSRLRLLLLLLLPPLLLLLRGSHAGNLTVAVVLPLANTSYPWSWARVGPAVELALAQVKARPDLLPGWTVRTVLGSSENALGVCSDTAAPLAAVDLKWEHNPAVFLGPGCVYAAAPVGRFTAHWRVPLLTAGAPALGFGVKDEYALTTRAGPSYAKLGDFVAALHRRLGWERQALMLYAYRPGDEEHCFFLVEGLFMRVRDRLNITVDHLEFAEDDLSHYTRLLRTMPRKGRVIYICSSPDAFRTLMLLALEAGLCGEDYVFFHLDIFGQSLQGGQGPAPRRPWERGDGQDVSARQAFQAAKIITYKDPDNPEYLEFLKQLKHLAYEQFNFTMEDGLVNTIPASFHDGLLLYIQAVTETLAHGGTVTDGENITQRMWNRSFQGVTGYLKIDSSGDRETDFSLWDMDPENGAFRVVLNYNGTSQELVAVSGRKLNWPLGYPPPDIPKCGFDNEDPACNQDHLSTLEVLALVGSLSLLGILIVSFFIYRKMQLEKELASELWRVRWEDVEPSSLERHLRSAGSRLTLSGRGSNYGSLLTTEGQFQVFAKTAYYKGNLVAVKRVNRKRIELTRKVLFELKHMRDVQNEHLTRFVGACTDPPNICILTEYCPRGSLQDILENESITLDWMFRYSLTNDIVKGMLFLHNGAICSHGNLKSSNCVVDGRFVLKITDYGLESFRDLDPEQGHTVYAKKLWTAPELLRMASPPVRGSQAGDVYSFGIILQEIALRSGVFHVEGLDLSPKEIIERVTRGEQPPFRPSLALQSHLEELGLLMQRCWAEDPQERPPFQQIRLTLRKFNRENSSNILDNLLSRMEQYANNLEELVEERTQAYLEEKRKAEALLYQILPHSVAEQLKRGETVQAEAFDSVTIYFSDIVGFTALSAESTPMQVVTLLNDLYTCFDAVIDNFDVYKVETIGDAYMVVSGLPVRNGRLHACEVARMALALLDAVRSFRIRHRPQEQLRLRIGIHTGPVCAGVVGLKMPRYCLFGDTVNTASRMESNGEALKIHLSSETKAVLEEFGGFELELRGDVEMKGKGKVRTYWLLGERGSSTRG
#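 HEK293 cells stably expressing human Npr1 and cGMP GloSensor pGS-40F, loaded 2 h with 2% GloSensor reagent, given compound 30 min at room temperature. Luminescence read before and 20 min after 0.1 nM hNppA.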
# FLuc inh = blocks purified firefly luciferase enzyme activity. P08659. AID 1347043. Potency, µM (top dose mostly 115 µM), actives largely listed as inhibitors. 76,000 tested, 2.5% active. purified P. pyralis luciferase, luminescence, biochemical; note: nearly all actives have a fitted effect of over 65% in size
#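 Inhibitors were tested against purified firefly luciferase in a biochemical, low-substrate format (both substrates at 10uM) and luminescence measured with a CCD imager.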
# NIH3T3 tox = cytotoxic compounds in NIH 3T3 cells; AID 1345082; Potency, µM (doses to about 96.7 µM), for inactives: at the top dose activity change, negative = cytotoxicity, usual class: inhibitors; 94,000 tested, 4.3% active; NIH 3T3 viability, CellTiter-Glo ATP luminescence, 48-72 h; note: nearly all actives have a fitted effect of over 55% in size
#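 Mouse fibroblast NIH 3T3 cells, 400 per well, received compound via pintool and were incubated for 48 or 72 hr prior to CellTiter-Glo ATP luminescence measurement.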
# HEK293 tox = cytotoxic compounds in HEK 293 cells. Potency, µM (top dose mostly 115 µM), inactives show at the top dose activity change, negative = cytotoxicity, hits mostly inhibitors. 94,000 tested, 6.6% active. HEK 293 viability, ATP luminescence (CellTiter-Glo), 48-72 h; note: nearly all actives have a fitted effect of over 60% in size
#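 Cytotoxicity was scored by loss of ATP-coupled luminescence (CellTiter-Glo) in HEK 293 cells. Compound treatment ran 48 or 72 hr at 37 degree Celsius, 5% CO2, 95% humidity.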
# Starred values were filed as active, the others as inactive; i = inactive; ? = inconclusive; . = not tested or not shown; [ ] = remark or other dose. In the library only some 11% were active in any assay of this set; here they are far more common. Unless noted, calls come from the whole dose curve; as a rule, active = well fitted curve in the direction sought with a large enough effect; inconclusive = small, poorly fitted or top-dose-only effect, or another doubt; inactive = no such curve, though single readings can be large; an effect the other way counts as inactive or inconclusive. % is set by controls: 0 for no effect and ±100 for the full control effect; potency is the fitted concentration of half-maximal effect.
SMILES,hNpr1 antagonist,FLuc inh,NIH3T3 tox,HEK293 tox
CCOCCCNC(=O)C1CCc2ncc(-c3ccsc3)n2C1 (centres undefined),4.3%,i,-11.8%,0.1%
COc1ccc(Nc2ccnc(N3CCC(C(=O)N(C)C)CC3)n2)cc1,.,.,-28.9%,?
O=C(c1ccccn1)N1CCCN(CCn2nc3n(c2=O)CCCC3)CC1,.,.,-14.6%,2.0%
CC1=C[C@@H](CNCc2ccccc2)[C@H](C(C)C)C[C@H]1Cc1nc2c(C)cccc2[nH]1,?,i,28.2µM*,25.1µM*
CC#CCn1cc2c3c(cccc31)[C@H](CC(C)C)N[C@H](C(=O)NCCN1CCOCC1)C2,-10.5%[70.6 µM],i,100µM*,?
O=C1COCC2(CN(Cc3cc(F)ccc3F)C2)CN1Cc1ccccc1,1.3%[70.6 µM],i,-26.9%[138 µM],100µM*
Cc1nn2c(c1-c1ccccc1C(C)C)N(C(=O)Cc1ccc(O)cc1)CCC2,-2.0%[70.6 µM],i,?,?
Cc1ccc(-c2cc(N3CCCN(C(=O)Cc4ccccc4)CC3)n[nH]2)cc1C,-12.7%,?,39.8µM*,?
COc1ccc(NC(=O)C2=NO[C@@H]3CN(c4cccnc4)C[C@H]23)cc1,?,35.5µM*,?,?
COc1ccc(C(=O)N2CCC(C(=O)N3CCC(N4CCOC4=O)CC3)CC2)cc1,.,.,3.9%,-2.5%
CN(C(=O)c1cc2ccccc2oc1=O)C1CCCN(CCCc2ccccc2)C1 (centres undefined),0.0%,i,39.8µM*,?
O=C(C1CCOC1)N1CC(Oc2ccc(-c3nc(-c4ccccc4)no3)cc2)C1 (centres undefined),3.16µM*,14.1µM*,?,?
CC(C)(C)C(=O)N1CCCC(C(=O)N2CCCC(c3nc4ccncc4[nH]3)C2)C1 (centres undefined),.,.,-25.6%,-17.5%
Cc1ccc(CCCN2CCCC(COc3ccccc3C(=O)NC(C)C)C2)o1 (centres undefined),1.1%,i,?,?
CC1=C[C@@H](CO)[C@H](C(C)C)C[C@H]1Cc1nnc(C(C)(C)C)o1,-0.4%[70.6 µM],i,?,?
COc1ccc(-c2nnc(C[C@@H]3C[C@@H](C(C)C)[C@H](CNC(=O)c4cnccn4)C=C3C)o2)cc1,1.8%,i,-6.3%,?
CCn1ccc(C(=O)N2C[C@H]3CNC(=O)[C@]34CCCC[C@@H]24)n1,.,.,i,2.7%
CCOC(=O)CNC(=O)NCC1CCC(=O)N(Cc2ccccc2)CC1 (centres undefined),.,.,-5.2%,i
Cn1cc(-c2cc(-c3ccncc3)c3cncn3c2)cn1,-3.5%[70.6 µM],i,39.8µM*,?
COc1cccc(-c2ccnc3nc(-c4cccs4)nn23)c1,-13.9%,15.8µM*,?,?
CCC(c1ccccc1)N1Cc2cc(NS(=O)(=O)c3ccc(F)cc3)ccc2OC(C)C1=O (centres undefined),-21.0%,i,14.1µM*,?
Cc1c(-c2cn(C)c(=O)n3cc(COc4ccc(Cl)cc4)nc23)cnn1C,-4.6%[70.6 µM],?,?,?
O=C(Cc1ccc(F)cc1)NC1CCCN(c2ccc3nnc(-c4ccccc4)n3n2)C1 (centres undefined),.,.,-40.2%,-27.7%
COc1cccc(-c2cc(C3CCN(C(=O)Nc4cc(Cl)ccc4C)CC3)[nH]n2)c1,-22.7%,?,?,44.7µM*
O=C1N(Cc2ccccc2)c2ccccc2C12CCN(Cc1ccccc1)C2 (centres undefined),4.6%,i,?,?
SMILES,hNpr1 antagonist,FLuc inh,NIH3T3 tox,HEK293 tox
COC(=O)c1ccccc1S(=O)(=O)N1CCC(c2cc(-c3cccc(C)c3)n[nH]2)CC1,1.4%,i,39.8µM*,44.7µM*
O=C(NC1CCN(c2cc(-c3cccs3)[nH]n2)CC1)c1cccc(OC(F)(F)F)c1,-0.8%,i,-69.5%,?
Cc1noc2c(NC3CCN(C)CC3)cc(-c3cccc(C(F)(F)F)c3)nc12,4.5%[70.6 µM],i,?,39.8µM*
O=C(NCc1ccccc1)C1CCc2nnc(C3CCN([S+](=O)([O-])c4ccccc4Cl)CC3)n21 (centres undefined),.,.,-22.6%[138 µM],-28.2%[172 µM]
CCCNC(=O)N1CCC(Cc2noc(C3CC3)n2)C1 (centres undefined),.,.,-7.1%,-6.6%
CCCCCNC(=O)C1CCCN(c2nccc(Nc3ccccc3OC)n2)C1 (centres undefined),.,.,?,39.8µM*
Cc1noc(C)c1-c1cc2c(cc(-c3ccccc3)n2C)c(-c2ccnn2C)n1,-19.2%[70.6 µM],i,?,35.5µM*
CC1Oc2ccc(NS(=O)(=O)c3ccc(Cl)cc3)cc2CN(Cc2ccccc2F)C1=O (centres undefined),?,i,35.5µM*,?
O=C(c1cc(F)ccc1F)N1CCN(C(=O)c2nnn3c2COC(c2ccc(Cl)cc2)C3)CC1 (centres undefined),?,i,-24.9%,35.5µM*
COc1ccc(NC(=O)c2ccc3c(c2)NC(C)(COCC2CC2)CO3)cn1 (centres undefined),-20.4%[70.6 µM],?,?,?
O=C(NCc1ccccc1)c1nc2sccn2c1-c1cccc(C(F)(F)F)c1,.,.,-15.5%,-23.6%
O=C(c1cccnc1)N1CCN(c2cc(-c3cccs3)[nH]n2)CC1,-2.7%,i,-15.2%,?
CO[C@H]1C(=O)N(C(C)C)[C@H]1C1CCN(C(=O)Cn2nc(C(F)(F)F)cc2C)CC1,6.4%,35.5µM*,i,i
C=CCOC(=O)Nc1nc2c(s1)C[C@@H]1[C@](C)(CO)[C@H](O)CC[C@@]1(C)[C@@H]2CC(=O)NC1CCCCC1,-9.6%,i,?,?
Cc1cc(C)cc(N2CCN(c3cc(C4CC(O)C4)nc(C)n3)CC2=O)c1 (centres undefined),4.9%,i,-1.7%,-12.3%
COc1ccc(Nc2ccnc(N3CCN([S+](=O)([O-])c4cccc(C(F)(F)F)c4)CC3)n2)cc1,.,.,?,31.6µM*
CN(C)c1ccc(CN2CCNc3cnc(-c4ccccc4)cc3C2)cc1,-15.0%[70.6 µM],i,?,100µM*
O=C(CCc1nc(C2CCCN2Cc2ccc3[nH]ccc3c2)no1)N1CCCC1 (centres undefined),-2.5%,i,?,-15.8%
O=C(Nc1cccc(F)c1)N1CCCC(Cn2c(C3CC3)nc3cccnc32)C1 (centres undefined),-13.9%,i,?,2.3%
CN(C)c1cc(=O)c2ccnc(-c3ccc(N4CCOCC4)cc3)c2o1,-1.5%[70.6 µM],44.7µM*,?,i
CN(Cc1ccc(-c2ccccc2)cc1)Cc1cccn1C,2.8%[70.6 µM],i,?,?
Oc1ccc(-c2nc(C3CC3)nc3c2CN(CC2CCCCC2)CC3)cc1,1.7%,i,?,79.4µM*
COc1ccc(Cn2c(=O)c(C(=O)N3CCN([S+](=O)([O-])c4ccc(C)cc4)CC3)nc3cccnc32)cc1,.,.,-21.9%,-3.3%
COCCNC(=O)[C@@H]1Cc2cn(Cc3cccnc3)c3cccc(c23)[C@H](CC(C)C)N1,-3.3%[70.6 µM],i,?,44.7µM*
COc1ccccc1-c1ccc(CN2CCC(N[S+](=O)([O-])c3cccc(C(F)(F)F)c3)C2)cc1 (centres undefined),.,.,12.6µM*,20µM*
CCOc1ccccc1NC(=O)N1CCCCCCN(C)C(=O)[C@H]2CCC[C@H]21,-8.0%,i,?,?
CCC(CC)C(=O)N1[C@@H](c2ccccc2)[C@@H](C(=O)O)C[C@]12CCCCN(CCOC)C2=O,.,.,?,-14.5%

# Compound activity: PubChem BioAssay, National Center for Advancing Translational Sciences (NCATS)
